Screening data from PubChem BioAssay.
CYP2C9 inh = human CYP2C9 inhibition; P11712; CYP2C9 Supersomes, luciferin-H conversion, luminescence; inhibition, % at 5 µM; 20% of 96,000 active; AID 777;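 active = blocking of liver enzyme CYP2C9 beyond about 50% at 5 µM, limit read from the data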
CYP2C19 act = increases human CYP2C19 enzyme activity; AID 1025; 96,000 tested, under 10 active; recombinant CYP2C19, luciferin-H EGE luminescence; stronger effect = higher value; 0 = fully inhibited enzyme, 1 = untreated enzyme; activation factor at 5 µM; P33261;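 active = activation factor of at least 2 at 5 µM in the primary screen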;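 note: 0 = wells with 2.5 mM tranylcypromine and 1 = vehicle-only wells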
Target sequence (P33261 whole entry, looked up): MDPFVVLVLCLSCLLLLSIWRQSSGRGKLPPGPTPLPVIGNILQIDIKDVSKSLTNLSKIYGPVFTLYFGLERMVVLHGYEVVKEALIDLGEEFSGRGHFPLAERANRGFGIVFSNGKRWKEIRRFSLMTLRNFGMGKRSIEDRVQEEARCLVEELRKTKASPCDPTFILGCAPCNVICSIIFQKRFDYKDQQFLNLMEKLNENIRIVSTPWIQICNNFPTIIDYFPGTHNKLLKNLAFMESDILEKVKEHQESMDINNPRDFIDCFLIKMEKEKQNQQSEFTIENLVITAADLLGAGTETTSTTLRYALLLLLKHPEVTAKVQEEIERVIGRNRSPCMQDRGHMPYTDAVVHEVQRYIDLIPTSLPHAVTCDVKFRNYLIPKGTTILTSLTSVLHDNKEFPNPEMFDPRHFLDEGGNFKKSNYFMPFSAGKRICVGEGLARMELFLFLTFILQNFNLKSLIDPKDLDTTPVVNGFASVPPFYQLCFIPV
PLAP act = activates human placental alkaline phosphatase; activation fold at 20 µM; 1.2% of 96,000 active; purified PLAP enzyme, luminescent substrate read-out; stronger effect = higher value; P05187; in the data active = activation fold above about 2
CYP2C19 inhib = human CYP2C19 inhibition. P33261. CYP2C19 Supersomes, luciferin-H EGE luminescence, 30 min. inhibition, % at 5 µM. 21% of 96,000 active. AID 778;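 active = CYP2C19 inhibition above a set limit at 5 µM in the primary screen, cut at about 50% in these data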;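 note: plate controls were negative control wells for no effect and 2.5 mM tranylcypromine positive control for full effect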
CYP2C9 activ = activators of human CYP2C9; recombinant CYP2C9, luciferin-H conversion, luminescence; stronger effect = higher value; factor 1 = untreated enzyme, 0 = blocked; activation factor at 5 µM; 1.4% of 96,000 active;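 active = activation factor of 2 or more for CYP2C9 at a 5 µM dose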;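 note: 0 = sulfaphenazole-blocked wells and 1 = vehicle-only wells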
* marks the source's active call; other numbers are inactive results. Shown are actives, neighbours in structure and some others; about 31% of the full set was active somewhere.

SMILES	CYP2C9 inh	CYP2C19 act	PLAP act	CYP2C19 inhib	CYP2C9 activ
Cc1ccc(CC2CC(=O)N(c3ccncc3)C2=O)cc1 (stereo not given)	57*	0.1	1	94*	0.4
CCN(CC)c1ccc(NC(=O)c2ccc(NC(=O)C3CCCO3)cc2)c(C)c1 (stereo not given)	-24	1.1	1.2	-9	1.2
C/C(=N/NC(=O)c1ccccn1)c1ccco1	19	0.4	1.2	57*	0.8
CSc1cccc(NC(=O)CN(C)S(=O)(=O)c2ccccc2)c1	20	0.1	0.7	86*	0.8
CN(CCNC(=O)Cn1c(=O)sc2ccccc21)Cc1ccccc1	-10	0.6	1.4	40	1.1
CCOc1ccc(-c2cc(CCCC(=O)NCc3ccco3)no2)cc1	19	1	0.9	2	0.8
Cc1cccc(C(=O)OCc2cnc(Cl)s2)c1	0	0.8	0.9	17	1
CC(=O)C(=Nc1ccc(Cl)cc1Cl)NNc1cccc(Cl)c1	100*	0	0.7	99*	0
COc1cccc(OCC(=O)Nc2ccccc2NC(C)=O)c1	-2	0.2	1	76*	1
CCn1c2ccccc2c2nnc(SCC(N)=O)nc21	29	0.8	0.8	16	0.7
COc1cc(C(c2c(C)[nH][nH]c2=O)c2c(C)[nH][nH]c2=O)ccc1OS(=O)(=O)c1ccccc1	37	0.8	2.5*	23	0.6
Cc1ccc(C(=O)COC(=O)c2cc(Cl)nc3ccccc23)cc1C	-104	0.8	1	21	2*
CC(C)(C)n1nnnc1C(c1cccs1)N1CCN(Cc2ccccc2)CC1 (stereo not given)	-4	1.1	1.4	-5	1
N#CC1=C(SCC(=O)NCc2ccccc2)NC(=O)CC1c1ccco1 (stereo not given)	88*	0.3	1.1	67*	0.1
Cc1ccccc1C(=O)NNC(=S)NC(=O)COc1ccccc1	89*	0.4	2.4*	55*	0.1
CCN(CC)C(=O)N1CCC(NC(=O)c2ccc(C(C)(C)C)cc2)CC1	-26	1	1.3	-2	1.3
Cc1ncsc1C(=O)N1N=C2/C(=C/c3ccc(N4CCOCC4)cc3)CCCC2C1c1ccc(N2CCOCC2)cc1 (stereo not given)	-5	1	1.4	-4	1.1
CC(SC1=NCCS1)C(=O)Nc1nnc(-c2ccc(F)cc2)s1 (stereo not given)	6	1	1	3	0.9
COc1ccc(C2C=C(c3ccc(Br)s3)Nc3ncnn32)cc1OC (stereo not given)	50*	0	1.2	98*	0.5
CCCc1c(C)[nH]c2ccc(NC(C)=O)cc2c1=O	43	0.9	1	6	0.6
COc1ccc(C(=O)Cc2cc(OC)c(OC)cc2[N+](=O)[O-])cc1	-30	0.9	1	8	1.3
O=C(O)CNC(=O)c1ccc2c(c1)OCCO2	5	1	0.9	3	0.9
CCCCCNC(=O)Cc1cc(=O)[nH]c(=O)[nH]1	2	0.8	0.9	17	1
O=[N+]([O-])c1ccc(O)c(NC(=S)Nc2ccccc2)c1	91*	0.4	0.8	56*	0.1
Cc1cc(NC(=O)Cn2cnc3c2c(=O)n(C)c(=O)n3C)n(-c2ccccc2)n1	-2	1.1	1.1	-14	1
SMILES	CYP2C9 inh	CYP2C19 act	PLAP act	CYP2C19 inhib	CYP2C9 activ
COc1cc(CN(C)CCc2ccccc2)ccc1OCc1ccccc1	12	0.9	1.5	14	0.9
CSC(=NCc1cccnc1)NS(=O)(=O)c1cccs1	13	0.3	0.8	65*	0.9
Cc1noc(NS(=O)(=O)c2ccc(NC(=O)CS(=O)(=O)c3ccccc3)cc2)c1C	54*	1.1	1.3	-8	0.5
COc1ccc(-c2cnc(SCC(=O)Nc3ccc4c(c3)OCO4)n2Cc2ccco2)cc1	100*	0	1.8	96*	0
CCCc1[nH]nc2c1C(c1ccc(OC)cc1OC)C(C#N)=C(N)O2 (stereo not given)	18	0.7	1.6	26	0.8
COc1ccccc1NC(=O)CN(C)S(=O)(=O)c1cc(C)ccc1OC	63*	0.1	1.4	94*	0.4
Cc1nnc(SCC(=O)Nc2cc(C(F)(F)F)ccc2N2CCOCC2)o1	3	0.7	0.9	26	1
COc1ccc(N(C(=O)Cn2nnc3ccccc32)C(C(=O)NCc2ccco2)c2ccc(C)o2)cc1 (stereo not given)	58*	0.3	1.6	68*	0.4
N#Cc1nc(Cc2cccc3ccccc23)oc1NCC1CCCO1 (stereo not given)	72*	0.2	1.5	84*	0.3
O=C1C(O)CC2c3ccccc3CC3(CCCC3)N12 (stereo not given)	16	1	1.1	2	0.8
CCCCn1c(-c2ccco2)nc2ccccc2c1=O	24	0.7	1	29	0.8
COc1cccc(CNC(=O)CN(C)S(=O)(=O)c2cnc[nH]2)c1	79*	0	0.9	99*	0.2
O=C(CSc1nnc(-c2ccccc2)n1Cc1ccccc1)NC1CC1	36	0.8	1.3	24	0.6
COc1cc2c(N3CCOCC3)cc(O)c(CC(=O)Nc3ccccc3)c2cc1OC	10	0.8	1.1	19	0.9
O=C(Nc1ccc(Cn2cccn2)cc1)c1ccc(COc2cccc(Br)c2)cc1	83*	0.4	0.8	57*	0.2
COc1ccc(OC)c(C2C(C#N)=C(N)Oc3cc(C)[nH]c(=O)c32)c1 (stereo not given)	-3	1.1	1.1	-8	1
CC(C)c1cc(C(F)(F)F)n2nc(C(=O)Nc3ccc4c(c3)OCO4)cc2n1	32	0.8	1	22	0.7
O=c1c(-c2nc3ccccc3s2)cccn1Cc1ccccc1	15	0.9	1	13	0.9
O=C(NC1CCCC1)C(c1cccs1)N(C(=O)c1ccno1)c1ccccc1 (stereo not given)	31	0.6	1	38	0.7
Cc1ccc(CNc2oc(-c3cccs3)nc2C#N)cc1	78*	0.9	0.8	15	0.2
Cc1ccc(C(=O)NCc2ccco2)cc1S(=O)(=O)N1CCCCC1	41	0.8	0.9	24	0.6
CCOc1ccccc1N(CC(=O)NC1CCCCC1)S(C)(=O)=O	20	0.7	1.6	34	0.8
Cc1nnsc1C(=O)NNS(=O)(=O)c1ccccc1	4	1.1	1.1	-13	1
Cn1c(=O)cc(SCC(=O)Nc2ccccn2)c2ccccc21	-154	1.3	0.9	-25	2.5*
c1cnc(Oc2ccc3oc4ccccc4c3c2)nc1	-11	0.4	1	63*	1.1
SMILES	CYP2C9 inh	CYP2C19 act	PLAP act	CYP2C19 inhib	CYP2C9 activ
Cc1ccn2c(C(=O)CSc3ccc(Cl)cc3Cl)c(C)nc2c1	11	1	0.9	2	0.9
CNC(=O)c1c(NC(=O)c2nc3ccccc3s2)sc2c1CCC2	-40	1	1.6	5	1.4
COC(=O)c1ccccc1NC(=O)c1cccc(NC(=O)CSCc2ccccc2)c1C	-35	1.2	0.9	-16	1.4
Cc1ccc(S(=O)(=O)N2CCN(S(=O)(=O)c3ccc(C)cc3)C3OCCOC32)cc1 (stereo not given)	-2	1.1	0.8	-14	1
COc1ccc2[nH]cc(C(=O)CN3CCN(C/C=C/c4ccccc4)CC3)c2c1	36	1	1.7	2	0.6
C=CCNC(=O)c1onc(CSc2ccc(C)c(C)c2)c1C(=O)O	88*	0.1	1.1	94*	0.1
